Laboratory results reported in ChEMBL document CHEMBL3988442, “University of Dundee, Small-Polar-MMV Screening Library” (2021).
The campaign covered roughly 38,000 compounds. About 1,200 (3.2%) showed an effect of 50% or more. The median lay at about -58%. Many of the other results were omitted from the sample, so strong results are more common in it than they were.

These molecules were tested on Plasmodium falciparum (assay: Calibr Malaria Delayed Death Assay SOP). Conditions: concentration 4.99e-06 (unit not given; other assays of the set use mol/L).
Format: functional, organism-based
Parameters: scale not given: in the data most compounds retested in dose-response had high values

| Structure (SMILES) | Percent Effect [%] |
| --- | --- |
| Cc1ccc(S(=O)(=O)N2C[C@H](C3CC3)[C@@H](N)C2)cc1F | 14.36 |
| CS(=O)(=O)CCCN(CCCO)C1CCc2ccccc21 (centres undefined) | -127.8 |
| COc1ccc(CCC(=O)NCc2cc(C)on2)cc1 | -56.8 |
| CN(C)CCN1CCOCC12CCN(C(=O)C1CC1)CC2.O=C(O)C(F)(F)F.O=C(O)C(F)(F)F | -16.92 |
| COCCN(Cc1ccccc1)C(=O)c1csc(-c2nnc[nH]2)n1 | -56.87 |
| COc1cccc(CN2CCCCCC2c2cccc(F)c2)c1O (centres undefined) | 55.91 |
| COc1ccccc1NCC(=O)NCc1scnc1C | -101.9 |
| O=C(NCCNc1cccnc1)C(c1cccnc1)N1CCCC1 (centres undefined) | -14.56 |
| CNS(=O)(=O)CCCN1CCCC1c1cc(C)on1 (centres undefined) | -107.9 |
| COc1cccc(CNC(=O)c2cc(C)nc(N3CCCC3)n2)c1 | -64.99 |
| COc1cccc(CN2CCCCCC2c2cccs2)c1O (centres undefined) | 1.572 |
| Cn1c(CC(=O)O)c(Sc2ccccc2)c2ccccc21 | -130 |
| COc1ccc(CN2CC[C@H](O)[C@@H]2Cc2cnn(C)c2)cc1.O=C(O)C(F)(F)F | -6.903 |
| CCN1CCC(NC(=O)CN2CCCC(NS(C)(=O)=O)C2)CC1 (centres undefined) | -94.92 |
| O=C(NC[C@H]1C[C@@H]2CCN1C[C@@H]2CN1CCCCC1)Nc1ccccc1 | -35.07 |
| Clc1ccc(N2CCC(C3CCN(Cc4cccnc4)CC3)C2)nc1 (centres undefined) | 9.118 |
| CC1(C)CN(Cc2c[nH]c(CC3CCCC3)n2)CC[C@]1(C)O | -34.05 |
| CC(C)Oc1ncccc1CNC(=O)c1ccc(=O)[nH]n1 | -94.73 |
| C[C@]1(O)CCN(Cc2cccnc2)C[C@@H]1Oc1cccc(F)c1 | 9.643 |
| NCC1(c2cccc(C(F)(F)F)c2)CCC1 | 23 |
| Nc1ncncc1-c1noc([C@@H]2CCCN2CCCc2ccccc2)n1 | -66.01 |
| Cc1cc2n(n1)CC(CNC1CCN(C(=O)C3CC3)CC1)CN2 (centres undefined) | -153 |
| COc1ccc(-c2cc(CN)ccc2F)c(OC)c1OC | 12.18 |
| Cc1cccc(C)c1OCCCN1CCN(CC2CCCO2)CC1 (centres undefined) | 11.15 |

| Structure (SMILES) | Percent Effect [%] |
| --- | --- |
| c1ccc2c(c1)nnn2CCCNC1CCOC2(CCOCC2)C1 (centres undefined) | -5.834 |
| Cc1cnn(CC(=O)N(CC2CN(C)CCO2)c2nccs2)c1 (centres undefined) | -66.52 |
| Cc1c(C(=O)NCC2CCN(C)C2)n(C)c2c(C)cccc12 (centres undefined) | 8.044 |
| NCc1ccccc1Sc1ccc(O)cc1.O=C(O)/C=C\C(=O)O | 55.63 |
| COCC1COCCC12CCN(S(=O)(=O)c1ccc(C)cc1)CC2 (centres undefined) | -77.98 |
| OC1CCN(c2ccnc3c(F)cc(Br)cc23)CC1 | -18.79 |
| Cc1nc(CN2CCC(N(C)Cc3noc(C4CC4)n3)C2)oc1C (centres undefined) | -157.8 |
| O=C(O)C(F)(F)F.O=C(O)C(F)(F)F.O=C(O)C(F)(F)F.c1cc(COC[C@]23COC[C@H]2CN(Cc2ccncc2)C3)ccn1 | -128.8 |
| COc1ccc(-c2nnsc2C(=O)N2CCOCC2)cc1 | -93.54 |
| Cc1ccc(CN2CCc3c(COC(C)C)nn(C)c3C2)s1.O=C(O)C(F)(F)F | -19.42 |
| c1ccc(Cc2noc(CCNC3CCOC4(CCOCC4)C3)n2)cc1 (centres undefined) | -44.81 |
| COc1cc(CCC(=O)NC(C)C)ccc1OCC(F)(F)F | -88.73 |
| Cc1cnn(C2CN(CC(=O)NCc3ccccn3)C2)c1 | -188.5 |
| COCCN(Cc1ccccc1)C(=O)c1cnn(C)c1C | -75.6 |
| O=C(O)C(F)(F)F.O=C1COC2(CCN(c3ncccn3)CC2)CN1Cc1ccccn1 | -77.45 |
| CN(Cc1ccc([S+](C)[O-])cc1)c1cncc(Br)c1 (centres undefined) | -68.65 |
| COCCN1CCCC2(CCN(Cc3nnc(C4CC4)o3)C2)C1=O (centres undefined) | -62.36 |
| CCn1ncc2c1C(COC)CN(Cc1nccs1)C2 (centres undefined) | -17.13 |
| Cc1cc(NCCNc2cccnc2)nc(-c2ccccc2O)n1 | -179.2 |
| COc1cccc(CN(C)C(=O)c2csc(-c3nnc[nH]3)n2)c1 | -25.24 |
| CC(C)C(NC(=O)N1CCS(=O)(=O)CC1)c1ccccc1Cl (centres undefined) | -66.72 |
| NC(=O)Cc1ccc(OCc2noc(C(=O)N3CCCC3)n2)cc1 | -126.1 |
| OCc1ccccc1CNCC1CNc2ccnn2C1 (centres undefined) | -1.893 |
| O=C(O)CCc1nc2nccc(-c3ccc(F)cc3)n2n1 | -150.8 |

| Structure (SMILES) | Percent Effect [%] |
| --- | --- |
| CN(C)CCCn1ccnc1C1CCCN(c2ncc(Cl)cc2F)C1 (centres undefined) | 83.94 |
| COc1ccc(C(C)NC(=O)NCCc2ccc(C)nc2)c(OC)c1 (centres undefined) | -63.03 |
| CCCC(O)CN1CCC(=O)N(C)Cc2cc(F)ccc21 (centres undefined) | -57.01 |
| COc1ccc2c(c1)OCC(CNC(=O)c1cc(C(C)C)on1)C2 (centres undefined) | -29.19 |
| Cc1ccc(CSc2ncc(Br)c(C(=O)O)n2)cc1 | -107.1 |
| O=C(O)C(F)(F)F.O=C1C[C@H]2[C@@H](CCN2C(=O)c2ccoc2)N1CCN1CCOCC1 | -16.54 |
| Cc1cc2n(n1)CC(CNC1CCN(C3CC3)CC1)CN2 (centres undefined) | -73.71 |
| O=C(O)C(F)(F)F.O[C@@H]1CCN(CC2CC2)[C@H]1Cc1ccccc1 | 63.26 |
| CC(C)CNC(=O)c1cn(C)c(=O)c2ccccc12 | -112.9 |
| CCC[C@@H]1CN(C(=O)c2cc3ccccc3cc2O)C[C@H]1N(C)C | 51.44 |
| O=C(C1CCC2(CCN(Cc3cccnc3)CC2)CO1)N1CCCC1.O=C(O)C(F)(F)F.O=C(O)C(F)(F)F (centres undefined) | -51.34 |
| Cc1ccc(S(=O)(=O)Nc2ccc(-n3ccnc3C)nc2)cc1N(C)C | -25.67 |
| Cc1ccc(NC2CCN(C(=O)COC3CCCC3)CC2)nn1 | -115.6 |
| CC(N)Cc1ccccc1Sc1ccccc1.O=C(O)/C=C\C(=O)O (centres undefined) | 77.8 |
| COc1cccc(CN2C[C@@H]3COC[C@]3(COCc3ccccn3)C2)c1.O=C(O)C(F)(F)F.O=C(O)C(F)(F)F | 58.94 |
| COc1cc2c(cc1CNC(=O)Cc1ccc(C)nc1)OC(C)C2 (centres undefined) | -97.01 |
| COc1cccc(CN2CCCCCC2c2cccc(C)c2)c1O (centres undefined) | 56.55 |
| Cc1c(C(=O)N2CCN(C)CC2)n(C)c2ccc(Cl)cc12 | -1.924 |
| O=C(c1cc(C2CC2)no1)N1C[C@H]2CC[C@@H]1CN(Cc1ccccn1)C2 | 5.083 |
| Cl.NCC1(c2cccc(Br)c2)CCOCC1 | 78.65 |
| CC1CCCCN1C(=O)COCc1nc(-c2ccncc2)no1 (centres undefined) | -64.65 |
| O=C(O)CCNC(=O)C1(c2cccc(Br)c2)CCOCC1 | -140.1 |
| COc1ccc(CN2CC[C@@H](O)[C@@H]2Cc2cnn(C)c2)cc1.O=C(O)C(F)(F)F | -130.2 |
| N#Cc1ccc(NCCCN2C(=O)COc3ccccc32)nc1 | -38.04 |

| Structure (SMILES) | Percent Effect [%] |
| --- | --- |
| CSc1ncn(-c2nc(NC3CC3)nc(N(C)C)n2)n1 | -74.3 |
| COc1cccc2c1ccn2CC(=O)Nc1nc[nH]n1 | -178.4 |
| O=S(=O)(NC[C@H]1C[C@@H]2CCN1C[C@@H]2CN1CCOCC1)c1ccccc1 | -72.09 |
| COc1ccc(-c2ccccc2CN)c(OC)c1 | 59.74 |
| CCNc1ccnc(N2Cc3cnc(CC(C)C)nc3C2)n1 | 74.44 |
| Cc1cc(CNCC2(O)CCOCC2)ccc1Br | 44 |
| NCC1Cc2cccc(-c3nccc(N4CCC(O)CC4)n3)c2O1 (centres undefined) | 16.4 |
| COc1cc(C)sc1C(=O)NCCC(=O)N(C)c1ccccc1 | 32.05 |
| COc1c(CNC2CCN(C(=O)C(C)C)CC2)c(C(C)C)nn1C | -79.75 |
| COc1ccc(CN)c(OC(F)F)c1.Cl | -30.28 |
| CC(NCc1cnc(C2CCC2)s1)c1ccccc1-n1cccn1 (centres undefined) | -47.47 |
| OC1(CNCc2ccc(F)c(C(F)(F)F)c2)CCOC1 (centres undefined) | -5.548 |
| O=C(c1ccoc1)N1CC[C@H]2C[C@@H](c3ccncn3)O[C@@H]2C1 | -72.56 |
| COc1c(CNCc2cccc(Cn3cccn3)c2)c(C)nn1C | 6.408 |
| c1[nH]c(CC2CCCC2)nc1CN1CCCC2(CCOC2)C1 (centres undefined) | 81.53 |
| CC(C(=O)Nc1cccc(Cl)c1)N1CCN(Cc2ncc[nH]2)CC1 (centres undefined) | 12.72 |
| Cc1cc(CNC(=O)NCc2cccs2)no1 | -38.54 |
| COc1c(CNCc2ccccc2Cn2cncn2)c(C)nn1C | -2.524 |
| CCC[C@@H]1CN(C(=O)c2ccccc2C(C)=O)C[C@H]1N(C)C | -122.5 |
| CN1CCN(CCNC(=O)C(OC2CCCC2)c2ccccc2)CC1 (centres undefined) | 38.55 |
| CCN(C)C(=O)c1cccc(C(=O)N(C)Cc2cccc(O)c2)c1 | -54.27 |
| O=C(O)C(F)(F)F.O[C@@H]1CCN(CC2CCOC2)[C@H]1Cc1ccccc1 (some centres undefined) | -110.3 |
